# Measurements published in PubChem BioAssay (EPA / NIEHS).
# Inconclusive results are not listed. Calls of active or inactive are those of the source. How the source made its calls: active means hit-call score of the fitted dose curve at least 0.9, where 1 is the maximum; inconclusive means response in the unintended direction; inactive means score below 0.9.
# Assays:
# [1] = molecular target: chimpanzee Androgen Receptor (AR), AR (gene 747460) (UniProt O97775); assay: NVS_NR_cAR: NovaScreen (NVS) Nuclear Receptor Binding Assay for chimpanzee Androgen Receptor (AR) (AID 2283346);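 further: radioligand displacement from AR measured by scintillation counting in a cell-free assay; a loss of bound radioligand signal versus DMSO counts as binding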
# Chain of chimpanzee Androgen Receptor (AR), AR (gene 747460) (O97775 whole entry, looked up): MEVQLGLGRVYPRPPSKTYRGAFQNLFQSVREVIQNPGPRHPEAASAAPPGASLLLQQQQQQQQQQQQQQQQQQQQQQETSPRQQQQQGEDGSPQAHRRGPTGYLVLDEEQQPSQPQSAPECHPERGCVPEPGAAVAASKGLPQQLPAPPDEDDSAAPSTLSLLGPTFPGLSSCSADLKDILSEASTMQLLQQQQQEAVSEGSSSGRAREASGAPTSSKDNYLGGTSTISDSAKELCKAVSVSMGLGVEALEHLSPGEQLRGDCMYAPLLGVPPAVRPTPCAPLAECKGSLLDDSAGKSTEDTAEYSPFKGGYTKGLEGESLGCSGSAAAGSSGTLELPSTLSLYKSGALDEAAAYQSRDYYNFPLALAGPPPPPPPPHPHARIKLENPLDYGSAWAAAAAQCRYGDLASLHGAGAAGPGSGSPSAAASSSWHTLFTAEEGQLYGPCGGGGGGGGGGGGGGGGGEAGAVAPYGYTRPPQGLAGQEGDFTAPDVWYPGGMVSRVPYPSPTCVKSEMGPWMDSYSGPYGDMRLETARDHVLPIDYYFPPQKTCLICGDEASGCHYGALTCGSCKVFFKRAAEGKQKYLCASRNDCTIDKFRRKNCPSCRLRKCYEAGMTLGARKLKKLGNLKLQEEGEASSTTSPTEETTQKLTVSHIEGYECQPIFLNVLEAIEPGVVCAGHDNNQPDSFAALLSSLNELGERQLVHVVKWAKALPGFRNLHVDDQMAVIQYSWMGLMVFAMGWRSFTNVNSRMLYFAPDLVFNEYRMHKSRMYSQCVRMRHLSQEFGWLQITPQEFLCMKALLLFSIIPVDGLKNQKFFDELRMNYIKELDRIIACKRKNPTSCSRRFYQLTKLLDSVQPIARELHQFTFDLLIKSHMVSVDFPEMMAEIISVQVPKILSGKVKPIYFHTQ
# Summary of the method: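 Radioligand binding to chimpanzee AR expressed in Sf9/Sf21 cells, cell-free, measured 72 h after dosing by lysate-based scintillation counting. Loss of signal vs DMSO; initial duplicate screen at 25 uM, actives retested in concentration series.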
# [2] = molecular target: Estrogen receptor beta (Homo sapiens) (UniProt Q92731); assay: OT_ER_ERbERb_0480: Odyssey Thera (OT) 8-hour HEK293T Protein-Complementation Assay for Estrogen Receptor-beta/-beta Homodimer (AID 2283357);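 further: active means signal gain over DMSO baseline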
# Chain of Estrogen receptor beta (Homo sapiens) (Q92731 whole entry, looked up, the tested form may be a part): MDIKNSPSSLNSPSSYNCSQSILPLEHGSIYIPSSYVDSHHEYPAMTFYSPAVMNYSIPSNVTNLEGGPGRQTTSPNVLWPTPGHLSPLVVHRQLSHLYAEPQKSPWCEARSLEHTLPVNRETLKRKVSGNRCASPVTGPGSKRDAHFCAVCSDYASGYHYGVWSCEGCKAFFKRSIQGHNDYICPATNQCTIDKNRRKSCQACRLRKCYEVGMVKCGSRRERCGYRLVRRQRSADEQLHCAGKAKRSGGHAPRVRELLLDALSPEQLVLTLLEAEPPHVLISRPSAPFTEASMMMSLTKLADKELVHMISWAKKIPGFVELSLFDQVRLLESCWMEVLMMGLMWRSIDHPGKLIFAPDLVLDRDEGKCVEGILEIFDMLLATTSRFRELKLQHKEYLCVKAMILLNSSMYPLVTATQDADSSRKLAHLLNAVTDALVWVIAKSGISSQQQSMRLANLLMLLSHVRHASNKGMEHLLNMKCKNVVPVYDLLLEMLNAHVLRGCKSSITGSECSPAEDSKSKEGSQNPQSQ
# Summary of the method: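 Fluorescence intensity, nuclear for agonists and nuclear plus cytoplasmic for antagonists, was quantified by laser scanning cytometry versus vehicle after 8 h treatment. The cells were HEK293T stably carrying ER beta LBD fragment-complementation partners.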
# [3] = molecular target: Estrogen receptor (Homo sapiens) (UniProt P03372); assay: OT_ER_ERaERa_1440: Odyssey Thera (OT) 24-hour HEK293T Protein-Complementation Assay for Estrogen Receptor-alpha/-alpha Homodimer (AID 2283349);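 further: hits raise fluorescence above DMSO for agonists and antagonists alike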
# Chain of Estrogen receptor (Homo sapiens) (P03372 whole entry, looked up, the tested form may be a part): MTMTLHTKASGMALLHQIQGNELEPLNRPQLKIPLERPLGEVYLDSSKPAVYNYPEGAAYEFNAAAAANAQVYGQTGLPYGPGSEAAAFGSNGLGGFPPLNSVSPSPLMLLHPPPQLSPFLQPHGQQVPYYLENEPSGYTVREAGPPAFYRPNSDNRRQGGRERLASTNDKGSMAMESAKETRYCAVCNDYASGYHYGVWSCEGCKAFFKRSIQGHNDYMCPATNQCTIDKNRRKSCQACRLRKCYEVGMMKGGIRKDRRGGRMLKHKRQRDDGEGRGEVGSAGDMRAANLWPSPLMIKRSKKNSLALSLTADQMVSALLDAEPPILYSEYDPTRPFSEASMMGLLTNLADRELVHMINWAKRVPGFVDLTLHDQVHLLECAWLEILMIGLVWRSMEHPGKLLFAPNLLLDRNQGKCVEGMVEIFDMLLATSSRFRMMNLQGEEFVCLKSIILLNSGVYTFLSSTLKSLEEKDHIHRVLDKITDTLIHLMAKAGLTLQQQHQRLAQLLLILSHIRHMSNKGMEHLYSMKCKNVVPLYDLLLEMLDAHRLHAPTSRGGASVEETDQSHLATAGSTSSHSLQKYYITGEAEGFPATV
# Summary of the method: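 HEK293T cells stably expressing the human ER alpha ligand-binding domain (aa 310-547) as a homodimer PCA were dosed for 24 hours. Fluorescence intensity was read by laser scanning cytometry, and gain of signal was fitted relative to DMSO vehicle.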
# [4] = molecular target: Estrogen receptor (Homo sapiens) (UniProt P03372); assay: OT_ER_ERaERa_0480: Odyssey Thera (OT) 8-hour HEK293T Protein-Complementation Assay for Estrogen Receptor-alpha/-alpha Homodimer (AID 2283351);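 further: rise in fluorescence from reassembled reporter fragments on ERα LBD homodimer in nucleus or whole cell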
# Summary of the method: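 Binding reporter in which dimerisation of ERα LBD (aa 310-547) fusions reconstitutes a fluorescent reporter in HEK293T cells. Compounds incubated 8 h; mean fluorescence intensity increase versus DMSO scored.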
# [5] = molecular target: T1, Estrogen receptor (Homo sapiens) + Estrogen receptor beta (Homo sapiens) (UniProt P03372+Q92731); assay: OT_ER_ERaERb_0480: Odyssey Thera (OT) 8-hour HEK293T Protein-Complementation Assay for Estrogen Receptor-alpha/-beta Heterodimer (AID 2283352)
# T1 sequence (P03372 whole entry, looked up, the tested form may be a part): as above
# T1 sequence (Q92731 whole entry, looked up, the tested form may be a part): as the sequence (Q92731 whole entry, looked up, the tested form may be a part) above
# Summary of the method: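 Increase in mean fluorescence intensity, measured by laser scanning plate cytometry, reported ER-alpha/ER-beta LBD complementation in HEK293T cells after 8 h chemical exposure. DMSO served as baseline; basal signal is low, punctate and cytoplasmic.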
# [6] = molecular target: T1, Estrogen receptor (Homo sapiens) + Estrogen receptor beta (Homo sapiens); assay: OT_ER_ERaERb_1440: Odyssey Thera (OT) 24-hour HEK293T Protein-Complementation Assay for Estrogen Receptor-alpha/-beta Homodimer (AID 2283356);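 further: heteromer of ER alpha and ER beta binding domains; hits raise reporter fluorescence and both agonists and antagonists give an increase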
# Summary of the method: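 Heterodimerisation of ERα (aa 310-547) and ERβ (aa 263-489) ligand binding domains was tracked as fluorescence gain in stably transfected HEK293T cells following 24 h dosing, normalised to DMSO controls.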
# [7] = molecular target: human Peroxisome Proliferator-activated Receptor alpha (PPARa), PPARA (gene 5465) (UniProt Q07869); assay: NVS_NR_hPPARa: NovaScreen (NVS) Nuclear Receptor Binding Assay for human Peroxisome Proliferator-activated Receptor alpha (PPARa) (AID 2283359);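 further: activity means loss of TR-FRET signal versus DMSO baseline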
# Chain of human Peroxisome Proliferator-activated Receptor alpha (PPARa), PPARA (gene 5465) (Q07869 whole entry, looked up): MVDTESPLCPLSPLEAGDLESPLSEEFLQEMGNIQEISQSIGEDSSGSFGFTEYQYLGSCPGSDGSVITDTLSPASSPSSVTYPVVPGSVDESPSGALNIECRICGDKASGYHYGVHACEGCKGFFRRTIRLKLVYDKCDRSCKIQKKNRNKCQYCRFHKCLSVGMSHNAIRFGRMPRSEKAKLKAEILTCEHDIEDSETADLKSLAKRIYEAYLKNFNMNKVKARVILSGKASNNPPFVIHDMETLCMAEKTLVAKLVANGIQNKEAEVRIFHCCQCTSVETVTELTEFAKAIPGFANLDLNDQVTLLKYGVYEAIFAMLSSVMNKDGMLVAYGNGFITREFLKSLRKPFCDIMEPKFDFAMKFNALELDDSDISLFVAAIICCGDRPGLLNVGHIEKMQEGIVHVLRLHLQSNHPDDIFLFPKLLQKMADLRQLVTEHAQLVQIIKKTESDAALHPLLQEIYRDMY
# Summary of the method: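 Cell-free TR-FRET binding assay with extracted PPARα protein, read 1 h after dosing. Primary screen in duplicate at 25 uM, with actives retested in concentration series. Loss of signal versus DMSO.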
# [8] = molecular target: rat Mineralocorticoid Receptor (MR), Nr3c2 (gene 25672) (UniProt P22199); assay: NVS_NR_rMR: NovaScreen (NVS) Nuclear Receptor Binding Assay for rat Mineralocorticoid Receptor (MR) (AID 2283355)
# Summary of the method: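 Cell-free radioligand binding to mineralocorticoid receptor from adrenalectomized rat brain supernatant, scintillation counting after 24 h. Primary screen in duplicate at 25 uM; actives retested in concentration series. Loss of specific binding versus DMSO.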
# [9] = molecular target: Retinoic acid receptor alpha (Homo sapiens) (UniProt P10276); assay: NVS_NR_hRAR_Antagonist: NovaScreen (NVS) Nuclear Receptor Binding Assay for human Retinoic Acid Alpha Receptor Antagonism (RAR) (AID 2283358)
# Chain of Retinoic acid receptor alpha (Homo sapiens) (P10276 whole entry, looked up): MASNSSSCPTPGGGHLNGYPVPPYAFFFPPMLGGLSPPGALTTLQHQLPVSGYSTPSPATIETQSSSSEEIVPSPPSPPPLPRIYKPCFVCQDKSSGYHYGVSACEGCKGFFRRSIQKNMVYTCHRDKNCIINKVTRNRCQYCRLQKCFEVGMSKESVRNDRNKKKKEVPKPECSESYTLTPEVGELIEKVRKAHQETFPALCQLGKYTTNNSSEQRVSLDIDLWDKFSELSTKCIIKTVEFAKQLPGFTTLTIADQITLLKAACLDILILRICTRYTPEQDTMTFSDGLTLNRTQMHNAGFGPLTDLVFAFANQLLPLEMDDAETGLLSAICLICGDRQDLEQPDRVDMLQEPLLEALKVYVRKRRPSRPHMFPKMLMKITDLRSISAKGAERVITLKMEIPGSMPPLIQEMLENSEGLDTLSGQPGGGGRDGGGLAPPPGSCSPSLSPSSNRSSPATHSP
# Summary of the method: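 Cell-free TR-FRET binding assay with extracted human RARalpha in antagonist mode, read 2 h after dosing. Loss of signal was fitted relative to DMSO; the primary screen used 25 uM in duplicate, with concentration series on follow-up.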
# [10] = molecular target: Estrogen receptor (Homo sapiens) (UniProt P03372); assay: NVS_NR_hER: NovaScreen (NVS) Nuclear Receptor Binding Assay for human Estrogen Receptor (ER) (AID 2283348)
# Summary of the method: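 Radioligand competitive displacement binding to estrogen receptor from MCF7 extract, cell-free; 18 h after dosing, scintillation read-out. Primary screen in duplicate at 25 uM; actives followed up in concentration series; loss of signal vs DMSO.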
# [11] = molecular target: PGR (gene 5241) (UniProt P06401); assay: NVS_NR_hPR: NovaScreen (NVS) Nuclear Receptor Binding Assay for human Progestron Receptor (PR) (AID 2283360);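 further: active means loss of bound radioligand signal versus DMSO baseline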
# Chain of PGR (gene 5241) (P06401 whole entry, looked up): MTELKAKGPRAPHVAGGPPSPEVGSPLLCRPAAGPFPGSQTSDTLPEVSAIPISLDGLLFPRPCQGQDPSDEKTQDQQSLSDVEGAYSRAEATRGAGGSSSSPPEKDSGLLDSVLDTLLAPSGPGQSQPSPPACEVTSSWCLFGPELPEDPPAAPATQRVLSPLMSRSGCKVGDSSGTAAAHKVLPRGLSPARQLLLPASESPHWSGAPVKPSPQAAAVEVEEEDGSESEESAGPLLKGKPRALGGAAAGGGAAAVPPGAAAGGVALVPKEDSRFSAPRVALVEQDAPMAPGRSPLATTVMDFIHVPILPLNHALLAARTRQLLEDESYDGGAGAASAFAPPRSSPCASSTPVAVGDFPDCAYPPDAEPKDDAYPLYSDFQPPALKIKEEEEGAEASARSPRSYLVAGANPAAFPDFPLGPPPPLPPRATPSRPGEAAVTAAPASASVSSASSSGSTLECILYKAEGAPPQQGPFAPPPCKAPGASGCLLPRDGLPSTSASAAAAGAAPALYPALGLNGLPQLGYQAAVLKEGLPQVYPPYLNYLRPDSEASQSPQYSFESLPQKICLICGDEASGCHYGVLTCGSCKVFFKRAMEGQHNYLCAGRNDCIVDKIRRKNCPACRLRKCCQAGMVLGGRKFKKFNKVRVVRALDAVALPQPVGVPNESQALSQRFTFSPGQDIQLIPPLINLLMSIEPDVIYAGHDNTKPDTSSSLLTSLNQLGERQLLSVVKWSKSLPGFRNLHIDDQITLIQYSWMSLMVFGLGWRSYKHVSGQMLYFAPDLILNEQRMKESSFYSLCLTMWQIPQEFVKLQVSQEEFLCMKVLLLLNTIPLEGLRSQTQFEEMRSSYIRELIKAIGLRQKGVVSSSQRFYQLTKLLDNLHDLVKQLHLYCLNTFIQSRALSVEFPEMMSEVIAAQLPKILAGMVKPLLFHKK
# Summary of the method: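 Cell-free radioligand binding using receptor protein extracted from T47D cells, read by scintillation counting 18 hours after dosing. Loss of signal relative to DMSO baseline indicates displacement; primary screen single concentration 25 uM in duplicate, actives followed in concentration series.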
# [12] = molecular target: Androgen Receptor/SRC-1 Co-activator, AR (gene 367) (UniProt P10275); assay: OT_AR_ARSRC1_0960: Odyssey Thera (OT) 16-hour HEK293T Protein-Complementation Assay for Androgen Receptor/SRC-1 Co-activator (AID 2283353);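 further: actives raise the signal above DMSO so potency reflects increased AR and SRC-1 complex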
# Chain of Androgen Receptor/SRC-1 Co-activator, AR (gene 367) (P10275 whole entry, looked up, the tested form may be a part): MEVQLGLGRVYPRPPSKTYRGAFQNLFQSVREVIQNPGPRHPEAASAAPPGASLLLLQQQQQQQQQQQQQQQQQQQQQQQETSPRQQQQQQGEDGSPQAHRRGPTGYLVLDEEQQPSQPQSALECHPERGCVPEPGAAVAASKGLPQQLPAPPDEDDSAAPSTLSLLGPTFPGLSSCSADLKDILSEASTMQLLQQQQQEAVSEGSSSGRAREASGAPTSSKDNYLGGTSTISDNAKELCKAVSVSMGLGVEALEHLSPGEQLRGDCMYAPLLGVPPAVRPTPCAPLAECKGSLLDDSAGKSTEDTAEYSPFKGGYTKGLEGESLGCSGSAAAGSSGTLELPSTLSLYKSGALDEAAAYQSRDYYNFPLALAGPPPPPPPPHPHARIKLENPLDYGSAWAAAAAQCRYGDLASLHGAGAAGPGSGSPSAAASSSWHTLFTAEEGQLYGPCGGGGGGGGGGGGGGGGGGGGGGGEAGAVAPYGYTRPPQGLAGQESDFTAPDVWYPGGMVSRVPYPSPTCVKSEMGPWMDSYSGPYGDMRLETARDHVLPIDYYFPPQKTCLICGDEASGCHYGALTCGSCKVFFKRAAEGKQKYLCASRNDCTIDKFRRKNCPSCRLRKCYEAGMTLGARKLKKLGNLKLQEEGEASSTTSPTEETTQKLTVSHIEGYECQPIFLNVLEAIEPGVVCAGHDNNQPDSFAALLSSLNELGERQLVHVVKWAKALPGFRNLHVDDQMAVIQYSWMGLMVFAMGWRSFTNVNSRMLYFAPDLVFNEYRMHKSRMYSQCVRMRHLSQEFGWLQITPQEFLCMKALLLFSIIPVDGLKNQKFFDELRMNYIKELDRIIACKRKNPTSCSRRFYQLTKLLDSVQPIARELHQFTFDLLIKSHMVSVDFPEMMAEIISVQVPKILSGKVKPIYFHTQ
# Summary of the method: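 Interaction of AR with SRC-1 was followed by YFP fragment complementation in HEK293T cells after 16 h of dosing. Gain of nuclear-over-cytoplasmic 488 nm fluorescence against DMSO controls defined activity.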
# [13] = molecular target: Androgen Receptor/SRC-1 Co-activator, AR (gene 367) (UniProt P10275); assay: OT_AR_ARSRC1_0480: Odyssey Thera (OT) 8-hour HEK293T Protein-Complementation Assay for Androgen Receptor/SRC-1 Co-activator (AID 2283354);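 further: hits raise the complementation signal above DMSO so AC50 marks enhancers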
# Summary of the method: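 HEK293T cells stably expressing AR and SRC-1 fused to Venus YFP fragments, imaged 8 h after dosing. Complementation fluorescence scored as nuclear/cytoplasmic ratio at 488 nm in at least 400 cells per image; gain fitted versus DMSO.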
compound,measurement,setting,value
S=c1[nH]c2ccccc2s1,outcome,[1],inactive
same,outcome,[2],inactive
CC(C)c1cccc(C(C)C)c1,outcome,[3],inactive
same,outcome,[4],inactive
COc1ccc(C(=O)Nc2nc3ccccc3c(NCc3ccccc3)c2C#N)cc1,outcome,[3],inactive
same,outcome,[4],inactive
same,outcome,[5],inactive
same,outcome,[6],inactive
same,outcome,[2],inactive
same,outcome,[7],inactive
O=C(O)CC(O)(CC(=O)O)C(=O)O,outcome,[3],inactive
same,outcome,[4],inactive
same,outcome,[5],inactive
same,outcome,[8],inactive
same,outcome,[6],inactive
same,outcome,[2],inactive
same,outcome,[9],inactive
NC(=Nc1ccccc1)Nc1ccccc1,outcome,[3],inactive
same,outcome,[4],inactive
same,outcome,[5],inactive
same,outcome,[6],inactive
same,outcome,[2],inactive
same,outcome,[7],inactive
CC(=O)CC(c1ccccc1)c1c(O)c2ccccc2oc1=O (configuration not stated),outcome,[1],inactive
CCc1cc(C2=C(C(=O)O)N(c3ccccc3C(F)(F)F)S(=O)(=O)c3ccccc32)cc2c1OCO2,AC50,[1],25 µM (active)
Cc1ccc(C(C)(C)C)c(O)c1,outcome,[10],inactive
same,outcome,[3],inactive
same,outcome,[4],inactive
same,outcome,[5],inactive
same,AC50,[6],33.9 µM (active)
same,AC50,[2],13.2 µM (active)
COC(=O)CCC(=O)OC,outcome,[3],inactive
same,outcome,[4],inactive
same,outcome,[11],inactive
CN(C)CCCN(C)CCCN(C)C,outcome,[3],inactive
same,outcome,[4],inactive
same,outcome,[6],inactive
same,outcome,[2],inactive
same,outcome,[7],inactive
same,outcome,[11],inactive
c1ccc2occc2c1,outcome,[3],inactive
same,outcome,[4],inactive
O=C(NS(=O)(=O)/C=C/c1cccs1)c1ccc(F)cc1Br,outcome,[3],inactive
same,outcome,[4],inactive
same,outcome,[12],inactive
same,outcome,[6],inactive
same,outcome,[2],inactive
CCCCCCCCCCCCCCCCO,outcome,[3],inactive
same,outcome,[4],inactive
same,outcome,[6],inactive
CCCCCCCC(=O)OC,outcome,[3],inactive
same,outcome,[4],inactive
same,outcome,[6],inactive
same,outcome,[2],inactive
O=C1CCCCC1,outcome,[3],inactive
same,outcome,[4],inactive
same,outcome,[5],inactive
same,outcome,[12],inactive
same,outcome,[13],inactive
same,outcome,[6],inactive
same,outcome,[2],inactive
Oc1ccc(O)cc1,outcome,[3],inactive
same,outcome,[4],inactive
same,outcome,[5],inactive
same,outcome,[6],inactive
same,outcome,[2],inactive
same,outcome,[7],inactive
